Screening data: PubChem, several laboratories
PABP1 MLLE inh = inhibitors of microRNA-mediated deadenylation, human PABP1 MLLE binding. inhibition, % at 20 µM. 360,000 tested, 0.36% active. GST-MLLE / FITC-PAM2 fluorescence polarization. AID 588489. P11940; in the data active = inhibition above about 35%, passing the limit was not always enough;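 note: plate controls were DMSO wells with GST-MLLE for no effect and wells lacking GST-MLLE protein for full effect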
eIF4H FP inh = inhibitors of RNA binding by human eIF4H; 290,000 tested, 0.94% active; Q15056; inhibition, % at 35 µM; eIF4H fluorescence polarization binding assay;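 note: calls also rest on retests at 20 µM and on dose response follow-up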
PABP FP inh = PABP-poly(A) binding inhibition. PABP-poly(A) RNA binding, fluorescence polarization. 290,000 tested, 1% active. calls only at 35 µM;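 note: calls also rest on retests at 20 µM and on dose response follow-up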
MEX-5 binding = C. elegans MEX-5 TCR-2 RNA binding activity; MEX-5/FITC-TCR2 RNA binding, fluorescence polarization; hits give low values; activity score (negative = inhibition of binding), % at 10 µM; 300,000 tested, 0.38% active; AID 1832;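 active = inhibition past about -25% in most replicates, and total fluorescence under double the plate's negative control median, limit read from the data; inconclusive = replicates evenly split on the limit, or fluorescence at least double controls; inactive = too little inhibition in most replicates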;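 note: 0% = DMSO and -100% = 5 µM competing unlabeled TCR2 RNA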
EBV gp42 block = inhibitors of Epstein-Barr virus glycoprotein 42; Q1HVG2; Fluorescence polarization binding assay, mP read-out; inhibition, % (tested at 21.74 µM); 220,000 tested, 0.42% active; in the data active = inhibition above about 50%
Target sequence (Q1HVG2 whole entry, looked up): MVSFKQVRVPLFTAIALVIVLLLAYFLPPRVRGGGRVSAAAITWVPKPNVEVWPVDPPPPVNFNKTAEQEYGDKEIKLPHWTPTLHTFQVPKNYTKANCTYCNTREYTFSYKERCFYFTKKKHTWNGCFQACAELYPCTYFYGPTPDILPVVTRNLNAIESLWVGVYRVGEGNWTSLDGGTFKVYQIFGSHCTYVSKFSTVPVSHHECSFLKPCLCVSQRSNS
The depositor's hits bear a star; i = inactive; u = inconclusive; x = no result given; + = active, no number. A selection: hits, their analogues and other compounds. The true share with any hit is near 1.8%. Unless noted, the rule behind the calls is not given here.

SMILES	PABP1 MLLE inh	eIF4H FP inh	PABP FP inh	MEX-5 binding	EBV gp42 block
CC(=O)c1coc2c1cc(O)c1ccccc12	1	6	i	0	-19
COCCCNC(=O)CCC(=O)NNc1nc2ccccc2c2nc(C)nn12	2	-8	i	-50*	7
O=C(O)c1ccc(NC(=O)C(c2ccccc2)c2ccccc2)cc1	6	2	i	2	x
COc1ccc(NC(=O)c2ccc3c(=O)n(Cc4ccco4)c(=S)[nH]c3c2)c(OC)c1	-40	70*	+	-2	-9
CCOc1ccc(C2CC(c3c(O)c4ccccc4oc3=O)=NN2c2ccccc2)cc1OC (stereo not drawn)	-10	3	i	u	141*
O=[N+]([O-])c1ccc(-c2nc3ccc([N+](=O)[O-])cc3[nH]2)cc1	11	12	i	-2	75*
CCn1c(C)cc(C(=O)CSc2nnc(C3CC3)n2C2CC2)c1C	-2	x	x	x	x
CC(=O)Oc1ccccc1Cn1c(C)c(C(=O)NCCC#N)sc1=O	4	x	x	x	x
Cc1cccc(NC(=O)CN2C(=O)S/C(=C\c3ccc(O)c([N+](=O)[O-])c3)C2=O)c1	-2	9	i	-1	10
CCOC1=CC2=C(C(=O)C(Cl)=CC2=O)[C@@H]2CN(S(=O)(=O)c3ccc(C)cc3)[C@@H](c3ccccc3)[C@H]12	46*	x	x	x	x
CC(=O)Nc1cccc(-c2nc3ccccc3s2)c1	-10	-6	i	3	5
O=c1cc2c(c(-c3ccccc3)n1Cc1ccccc1)[C@@H](CCO)NC2	1	x	x	x	x
CCOC(=O)C1CCN(C(=O)COC(=O)CSc2ccc([N+](=O)[O-])cc2)CC1	42*	x	x	1	x
Cc1cccc(N2CCN(C(=O)c3ccc4nc(-c5ccco5)c(-c5ccco5)nc4c3)CC2C)c1 (stereo not drawn)	12	93*	+	1	-5
COC(=O)c1cc(NC(=S)Nc2cc(Cl)cc(Cl)c2)cc(C(=O)OC)c1	36*	-1	i	3	-4
COc1ccc(C2CC(c3ccccc3)n3nc(NC(=O)c4cccs4)nc3N2)cc1 (stereo not drawn)	14	10	i	1	69*
CCCC(=O)N1CCC1(C)C(=O)Nc1ccc(OC)c(OC)c1 (stereo not drawn)	0	x	x	x	x
O=C1C(=Cc2cccn2-c2ccc(O)cc2)C(=O)c2ccccc21	89	u	u	0	82*
N#C/C(=C\c1cc(O)c(O)c(O)c1)C(N)=O	-12	54*	+	-27*	-54
O=Cc1coc2ccc3ccccc3c2c1=O	40*	-5	i	-4	x
Cc1cccc2c1N(CCCOc1ccccc1)C(=O)C2=O	5	-7	i	0	-12
CCn1c(C)nc2cc(S(=O)(=O)Nc3ccc(C)cc3)ccc21	-139	8	+	3	-7
O=Cc1ccc2c(c1)OCCOCCOCCOCCO2	2	x	x	x	x
Cc1ccc(S(=O)(=O)N2C[C@H]3N(C(=O)OC(C)C)N(C(=O)OC(C)C)C[C@H](OC(=O)Nc4c(C)noc4C)[C@@]3(O)C2)cc1	-2	x	x	x	x
COc1ccc(N2C(=O)C(Cl)=C(N3CCN(Cc4ccccc4)CC3)C2=O)cc1	11	3	i	3	6
SMILES	PABP1 MLLE inh	eIF4H FP inh	PABP FP inh	MEX-5 binding	EBV gp42 block
COc1ccc(C2=Nc3ccccc3NC(=O)C2N(CCc2ccccc2)C(=O)c2cccs2)cc1 (stereo not drawn)	-3	x	x	x	x
COC(=O)CCCCCCCCCC[N+]1(C)CCCCC1	-134	-6	i	-1	-42
CCC(=O)N1CCCC(C(=O)Nc2nc3ccccc3[nH]2)CC1 (stereo not drawn)	-1	x	x	x	x
CCCN1CCc2[nH]c(=S)[nH]c(=O)c2C1	47*	7	i	1	-4
O=C1C=CC(=O)N1c1ccc(Nc2ccccc2)cc1	41*	x	x	x	x
CC(=O)NC12CC3CC(C1)CC(C(=O)Nc1cccc(S(=O)(=O)N4CCCCCC4)c1)(C3)C2	-1	x	x	x	x
COc1ccccc1Cc1c(-c2ccccc2)nc2c(C)cc(Br)cn12	-10	x	x	x	x
O=[N+]([O-])c1cc(-c2ccc(/C=N/n3cnnc3)o2)ccc1Cl	-2	3	i	-40*	x
CCOC(=O)C1=C(N)n2c(s/c(=C\c3ccco3)c2=O)=C(C(=O)OCC)C1c1ccco1 (stereo not drawn)	-4	97*	+	1	-18
Cc1cc(C)n(CC(=O)N/N=C/c2ccccn2)n1	10	2	i	0	-9
CC(C)(C)c1ccc(/C=N/NC(=S)Nc2cccnc2)cc1	x	-10	i	-1	5
N#Cc1c(N)sc(=S)c2c1CCCCC2	82	u	i	-26*	49
CCCn1nc(-c2ccccc2)c2nc3ccccc3nc21	x	u	u	x	65*
O=C(O)c1ccc(O)c(N2C(=O)Nc3ccccc3N2O)c1	-10	53*	+	-3	10
COC(=O)CCCC1=CC2=CC(=O)C(C)(OC(=O)c3cccs3)C(=O)C2=CN1Cc1ccccc1 (stereo not drawn)	7	41	i	-3	8
Cc1ccc([N+](=O)[O-])c(NC(=O)COC(=O)CCNS(=O)(=O)c2cccs2)c1C	-12	x	x	x	x
O=C1c2ccccc2C(=O)c2c(/C=C/N3CCCCC3)ccnc21	43*	x	x	x	x
O=C1NC(=O)c2cc3ccccc3cc21	-5	x	x	x	x
Cn1c(SCC(=O)N2CCCC2)nc2ccccc21	-6	+	i	-1	-9
O=C(N/N=C/c1cc(Br)c(Br)o1)C(O)c1ccccc1 (stereo not drawn)	-22	63*	i	-1	-9
CC(=O)c1ccc2noc(-c3ccc(F)cc3)c2c1	93	69	i	-15	95*
O=C(O)c1ccc(COc2ccccc2/C=C2\NC(=O)N(Cc3ccc(F)cc3)C2=O)cc1	-4	-2	i	0	11
Cc1cn([C@H]2C[C@H](O)[C@@H](CNC(=O)[C@@H]3CCCN3Cc3ccccc3)O2)c(=O)[nH]c1=O	-9	x	x	x	x
CCN1CCc2nc3sc(C(=O)N4CCc5ccccc5C4)c(N)c3cc2C1	-27	98*	+	0	x
Cc1cccc(Nc2nnc(SCC3CCCCO3)s2)c1C (stereo not drawn)	9	1.8*	i	-2	-12
SMILES	PABP1 MLLE inh	eIF4H FP inh	PABP FP inh	MEX-5 binding	EBV gp42 block
Nc1ccc2cc3[nH]c4cc(N)ccc4c3nc2c1	i	x	x	x	x
Fc1ccccc1NC(=S)Nc1cccc2cnccc12	37*	58*	i	1	-4
CC(=O)N=C1SC2CS(=O)(=O)CC2N1c1ccc(-c2nc3ccc(C)cc3s2)cc1 (stereo not drawn)	x	4	i	0	0
NC(=O)c1sc2nc3c(c(-c4ccco4)c2c1N)CCCC3	18	10	i	-2	3
Cc1cc(O)c(CN(C)C)c2c1C(=O)/C(=C/c1ccco1)O2	22	94*	+	-37*	x
CCOC(=O)C1=C(C)N(c2ccc(C)c(C)c2)C(=O)/C1=C\c1ccco1	9	-3	i	-2	-14
C=CCN1C(=O)/C(=C2/Sc3ccccc3N2CC)SC1=S	0	44	i	-30*	x
